About 83,000 compounds went through this panel and 20% of them were active in at least one assay; those are over-represented in the sample as a whole.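 Compound tested at a single concentration for 48 hours in 96-well plates; a percent growth value below 10 was scored as active.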 A number with no mark means an inactive call. Calls of active or inactive are those of the source.
Experiments:
Assay in all cases: NCI-60 one-dose screen, 48 h (100 = growth as untreated, 0 = no growth, -100 = all killed)
Settings in all cases: 10 µM unless noted
SK-MEL-2 melanoma = system: SK-MEL-2 melanoma
EKVX NSCLC = system: EKVX NSCLC
SN12C renal = system: SN12C renal
UO-31 renal = system: UO-31 renal
TK-10 renal = system: TK-10 renal
ACHN renal = system: ACHN renal
CAKI-1 renal = system: CAKI-1 renal
A498 renal = system: A498 renal
CCRF-CEM leukemia = system: CCRF-CEM leukemia
MOLT-4 leukemia = system: MOLT-4 leukemia
SR leukemia = system: SR leukemia
RPMI-8226 leukemia = system: RPMI-8226 leukemia
OVCAR-8 ovarian = system: OVCAR-8 ovarian
OVCAR-5 ovarian = system: OVCAR-5 ovarian
OVCAR-4 ovarian = system: OVCAR-4 ovarian
SK-OV-3 ovarian = system: SK-OV-3 ovarian
IGROV1 ovarian = system: IGROV1 ovarian
OVCAR-3 ovarian = system: OVCAR-3 ovarian
HS 578T breast = system: HS 578T breast
NCI/ADR-RES ovarian = system: NCI/ADR-RES ovarian

SMILES | growth (SK-MEL-2 melanoma) | growth (EKVX NSCLC) | growth (SN12C renal) | growth (UO-31 renal) | growth (TK-10 renal) | growth (ACHN renal) | growth (CAKI-1 renal) | growth (A498 renal) | growth (CCRF-CEM leukemia) | growth (MOLT-4 leukemia) | growth (SR leukemia) | growth (RPMI-8226 leukemia) | growth (OVCAR-8 ovarian) | growth (OVCAR-5 ovarian) | growth (OVCAR-4 ovarian) | growth (SK-OV-3 ovarian) | growth (IGROV1 ovarian) | growth (OVCAR-3 ovarian) | growth (HS 578T breast) | growth (NCI/ADR-RES ovarian)
C#CCN(C)CCCOc1ccc(NC(=O)CCCCCCC(=O)NO)cc1Cl | 32.7% | 51.5% | 41.2% | 26.3% | 1.34% (active) | 20.3% | 17.9% | -12.1% (active) | 15.5% | 16.9% | 13.7% | 0.211% (active) | 17.7% | 12.8% | 41.9% | 18.2% | 17% | 27.8% | 19.7% | 65.4%
NCCNC(=O)c1cccc(COc2ccccc2NC(=O)c2cc(Br)c(Br)[nH]2)c1 | 101% | 89.9% | 92.6% | 90% | 89% | 101% | 90.1% | 81.1% | 17.9% | 68.7% | 8.3% (active) | 86.8% | 64.6% | 101% | 103% | 136% | 88% | 103% | 100% | 96.7%
COc1cc2c3c(cc4c5c(ccc4c3c1OC)OCO5)N(CCN(C)C)C2=O | -44.5% (active) | -22% (active) | -5.44% (active) | -53.9% (active) | -4.01% (active) | -51.4% (active) | -26.6% (active) | -77.6% (active) | 1.57% (active) | 3.85% (active) | -1.44% (active) | -21.7% (active) | 9.28% (active) | -6.73% (active) | -4.27% (active) | 2.24% (active) | -11.3% (active) | 0.51% (active) | -8.56% (active) | 4.67% (active)
O=C(/C=C/c1cccc(F)c1)c1cccc(OCCCCOc2cccc(C(=O)/C=C/c3cccc(F)c3)c2)c1 | 101% | 99% | 95.2% | 96% | 100% | 100% | 99.1% | 110% | 102% | 95% | 84.8% | 8.56% (active) | 104% | 99.1% | 106% | 109% | 103% | 105% | 99.3% | 106%
CC1(C)CC[C@]23CC[C@]4(C)[C@H](CC[C@@H]5[C@@]6(C)CC[C@H](N)C(C)(C)[C@@H]6CC[C@]54C)[C@H]2[C@H]1OC3 | 108% | 63.1% | 79.1% | 82.7% | 135% | 36.5% | 1.94% (active) | 108% | -5.4% (active) | -13.3% (active) | -22.5% (active) | -24.1% (active) | 85.6% | 112% | 96.7% | 101% | 69.9% | 70.2% | 94.4% | 2.93% (active)
CN(C)CCCOc1ccc(C(=C(c2ccccc2)C2CCCC2)c2ccc(OCCCN(C)C)cc2)cc1 | -94.3% (active) | -82.2% (active) | -82.2% (active) | -96.8% (active) | -93% (active) | -94.5% (active) | -79.3% (active) | -82.4% (active) | -35.2% (active) | -58% (active) | -37% (active) | -32.1% (active) | -84.2% (active) | -92.9% (active) | -89.4% (active) | -86.4% (active) | -84.7% (active) | -91.7% (active) | -60.7% (active) | -80% (active)
NC1CC2(CCN(c3cnc(C(=O)Nc4cc(F)cc5cccnc45)cn3)CC2)C1 | 101% | 81.9% | 72.5% | 76.1% | 88% | 79% | 79.3% | 74.3% | 34.7% | 40.8% | 3.71% (active) | 61.1% | 94.6% | 85.9% | 95.2% | 107% | 64.8% | 85.2% | 94.2% | 89.2%
N#Cc1c(-c2cccs2)cc(-c2cnccn2)nc1SCC(=O)N/N=C/c1ccc(Cl)cc1 | 121% | 93.5% | 104% | 92.6% | 130% | 102% | 90.8% | 87.1% | 87.6% | 102% | 87.1% | 97.6% | 104% | 112% | 105% | 114% | 109% | 117% | 103% | 102%
CC(=C(c1ccc(OCCCN(C)C)cc1)c1ccc(OCCCN(C)C)cc1)c1ccc(Cl)cc1 | 99.3% | 94.7% | 85.5% | 88.5% | 96.5% | 92.6% | 92.6% | 79.2% | 66.8% | 65.3% | 21.7% | 79.3% | 100% | 100% | 108% | 103% | 87.1% | 91.1% | 81.8% | 95.2%
O=C(CCCCCCNC(=O)C(O)(O)C(F)(F)F)Nc1ncc(-c2ccc(Br)cc2)s1 | -27.3% (active) | 21.5% | 0.547% (active) | -26.1% (active) | -20.2% (active) | -32.1% (active) | -32.8% (active) | -41.2% (active) | 18.4% | 4.21% (active) | 8.24% (active) | 11.2% | 1.13% (active) | -2.49% (active) | 21.8% | -14.6% (active) | -21.8% (active) | -58.1% (active) | 16.6% | -4.64% (active)
N#Cc1c(-c2cccs2)cc(-c2cnccn2)nc1SCC(=O)N/N=C/c1cccs1 | 78.5% | 59% | 52.1% | 89.1% | 65.1% | 49.8% | 30% | 25.5% | 90.6% | 85.2% | 74.7% | 25.1% | 56.3% | 82.8% | 72.1% | 56.5% | 74.6% | 62.3% | 58.7% | 52.9%
COc1ccc(C2c3[nH]c4ccc(Cl)cc4c3CCN2c2oc(CO)nc2C#N)cc1 (stereo not given) | 81.6% | 59.4% | 66.4% | 54% | 93.9% | 45.3% | 36.5% | 68.7% | 37.3% | 29.3% | 17.4% | 46.3% | 45.9% | 78.1% | 69.7% | 101% | 39.4% | 46.7% | 69.1% | 43%
NS(=O)(=O)c1nnc(/N=C/c2c(O)[nH]c3ccccc23)s1 | 114% | 84.2% | 101% | 72.5% | 142% | 93.7% | 86.5% | 107% | 106% | 126% | 98.3% | 109% | 99.9% | 121% | 98.5% | 99.5% | 76.5% | 107% | 102% | 107%
CC(C)(C)Nc1nc2c(OCCc3ccccc3)cccn2c1-c1ccc([N+](=O)[O-])cc1 | 60.5% | 41.8% | 75.5% | 31.6% | 66.5% | 54.4% | 43.3% | 97.7% | 53.7% | 18.1% | 52% | 43.1% | 64% | 67.3% | 42.3% | 76.5% | 56.9% | 50.6% | 78.3% | 51.6%
Cn1cc(-c2cc3ncnc(Nc4ccc(CC(=O)Nc5nc(C(C)(C)C)cs5)cc4)c3s2)cn1 | 36.5% | 48% | 23.6% | 31.6% | 44.7% | 18.6% | 7.53% (active) | -4.34% (active) | 23.1% | 16% | 36.2% | 38.8% | 38.1% | 84.3% | 28.2% | 26.2% | 12% | 62.3% | 47.3% | 101%

Reference: PubChem BioAssay (NCI)
